Experimental data from PubChem BioAssay AID1159580 (chemical genetic matrix, 2015).
Hit rate of the full screen: of about 5,500 compounds, about 2,000 (36%) were called active. Roughly 18% stayed inconclusive and do not appear here. Rule as the data show it: active = normalized growth mostly below about 0.91 (no sharp cut-off); inconclusive = no clear call, values can overlap the other calls; inactive = mostly above about 0.92. The list shows a part of the results.

Assay: chemical genetic growth profiling, strain panel (AID 1159580);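 also: tested at 20 µM; growth read once vehicle control cultures reached saturation at 30 °C; 1 = growth at the plate median or of vehicle wells; lower values mean less growth of the strain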
Settings: S. cerevisiae deletion strains, growth OD

Measured: normalized growth

CCCn1c(=O)c2c(ncn2C)n(CCC)c1=O
inactive: locus YAL013W, strain DEP1, stronger effect = lower value 0.983 | locus YCL061C, strain MRC1 (second series), stronger effect = lower value 1 | locus YDR150W, strain NUM1, stronger effect = lower value 1.02 | locus YDR363W, strain ESC2, stronger effect = lower value 0.964 | locus YER002W, strain NOP16, stronger effect = lower value 0.999 | locus YGR078C, strain PAC10, stronger effect = lower value 0.986 | locus YNL128W, strain TEP1, stronger effect = lower value 0.992 | locus YNL175C, strain NOP13, stronger effect = lower value 1 | locus YNL197C, strain WHI3, stronger effect = lower value 1 | locus YNL224C, strain SQS1, stronger effect = lower value 0.988 | locus YNL322C, strain KRE1, stronger effect = lower value 0.994 | locus YOR083W, strain WHI5 (second series), stronger effect = lower value 0.981 | locus YPL241C, strain CIN2, stronger effect = lower value 1.01
active: locus YAL040C, strain CLN3, stronger effect = lower value 1.13 [resistant]
